# Data: ChEMBL document CHEMBL5606458, “ASAP - ZIKV NS2B-NS3 protease fluorescence single point” (2024)
# Screen size: about 2,700 compounds; about 160 (5.9%) showed an effect of 50% or more. This is one part of a sample in which strong results are shown more often than they occur.
# Biological target: Nonstructural protein 3 (Zika virus) (UniProt A0A024AXB9)
# [1] = PRVABC59, Concentration 15.0 uM, Number of replicates 1.0
# [2] = PRVABC59, Concentration 50.0 uM, Number of replicates 1.0
# Nonstructural protein 3 (Zika virus), sequence (A0A024AXB9 as listed by the source): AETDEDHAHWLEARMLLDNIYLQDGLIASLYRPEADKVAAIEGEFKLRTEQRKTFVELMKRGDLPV
compound,measurement,setting,value
O=C(NCCNC(=O)c1cc(Cl)ccc1NS(=O)(=O)c1ccc(Oc2ccccc2Cl)cc1)c1ccccc1Cl,inhibition,[1],25%
NC(=O)[C@H](Cc1ccc(O)cc1)NC(=O)C1CCN(c2ccc(C=O)cc2)CC1,inhibition,[2],27%
O=C(c1cc(Cl)ccc1NS(=O)(=O)c1ccc(Oc2ccccc2Cl)cc1)N1CCC(n2c(=O)[nH]c3ccccc32)CC1,inhibition,[1],15.6%
CC(C)(CO)NC(=O)c1cc(Cl)cc(NC(=O)Cc2cccc(N3CCOCC3)c2)c1,inhibition,"PRVABC59, Concentration 49.5 uM, Number of replicates 2.0, Standard deviation 3.0522593855592395 %",-2.52%
same,inhibition,"PRVABC59, Concentration 99.01 uM, Number of replicates 2.0, Standard deviation 3.368926317951112 %",-0.793%
same,inhibition,"PRVABC59, Concentration 198.0 uM, Number of replicates 2.0, Standard deviation 2.506775358140388 %",0.389%
O=C(c1cc(Cl)ccc1NS(=O)(=O)c1ccc(Oc2ccccc2Cl)cc1)N1CCC[C@H](C(F)(F)F)C1,inhibition,[1],20.5%
CN(Cc1cccc2ccccc12)C(=O)c1cc(Cl)ccc1NS(=O)(=O)c1ccc(Oc2ccccc2Cl)cc1,inhibition,[1],19.1%
O=C(NCCc1c[nH]cn1)[C@@]1(c2ccc(F)cc2)CCCNC1,inhibition,"PRVABC59, Concentration 50.0 uM, Number of replicates 2.0, Standard deviation 1.8533531884648646 %",1.12%
same,inhibition,"PRVABC59, Concentration 100.0 uM, Number of replicates 2.0, Standard deviation 1.243259032729753 %",2.94%
same,inhibition,"PRVABC59, Concentration 200.0 uM, Number of replicates 2.0, Standard deviation 0.45116199355607794 %",1.26%
Cc1cc(NC(=O)c2cc(Cl)ccc2NS(=O)(=O)c2ccc(Oc3ccccc3Cl)cc2)cc(C)c1Br,inhibition,[1],27.6%
O=C(Nc1cccc(Br)c1)c1cc(Cl)ccc1NS(=O)(=O)c1ccc(Oc2ccccc2Cl)cc1,inhibition,[1],43.8%
O=C(CNC(=O)c1cc(Cl)ccc1NS(=O)(=O)c1ccc(Oc2ccccc2Cl)cc1)c1ccc([N+](=O)[O-])cc1,inhibition,[1],33%
O=C(CNC(=O)c1cc(Cl)ccc1NS(=O)(=O)c1ccc(Oc2ccccc2Cl)cc1)c1ccc(O)cc1,inhibition,[1],52.2%
O=C(Nc1ccc2c(c1)OC(F)(F)O2)c1cc(Cl)ccc1NS(=O)(=O)c1ccc(Oc2ccccc2Cl)cc1,inhibition,[1],50%
Cc1cc(Br)cc(NC(=O)c2cc(Cl)ccc2NS(=O)(=O)c2ccc(Oc3ccccc3Cl)cc2)c1,inhibition,[1],53.6%
O=C(Nc1ccc2c(c1)OCCO2)c1cc(Cl)ccc1NS(=O)(=O)c1ccc(Oc2ccccc2Cl)cc1,inhibition,[1],63.8%
O=C(CNC(=O)c1cc(Cl)ccc1NS(=O)(=O)c1ccc(Oc2ccccc2Cl)cc1)c1ccccc1F,inhibition,[1],40.7%
O=C(NCc1ccc2c(c1)OCCO2)c1cc(Cl)ccc1NS(=O)(=O)c1ccc(Oc2ccccc2Cl)cc1,inhibition,[1],24.8%
O=C(Nc1ccc(I)c(F)c1)c1cc(Cl)ccc1NS(=O)(=O)c1ccc(Oc2ccccc2Cl)cc1,inhibition,[1],37.6%
O=C(Nc1ccc(I)cc1)c1cc(Cl)ccc1NS(=O)(=O)c1ccc(Oc2ccccc2Cl)cc1,inhibition,[1],58.1%
O=C(Nc1cccc(I)c1)c1cc(Cl)ccc1NS(=O)(=O)c1ccc(Oc2ccccc2Cl)cc1,inhibition,[1],48.1%
Cc1cc(CO)c2cccc(Nc3cc(O)[nH]n3)c2n1,inhibition,"PRVABC59, Concentration 49.95 uM, Number of replicates 2.0, Standard deviation 1.761368724187627 %",18.3%
same,inhibition,"PRVABC59, Concentration 99.9 uM, Number of replicates 2.0, Standard deviation 1.139118047569397 %",23.8%
Cn1cc(CNC(=O)c2ccccc2-c2cccnc2)cn1,inhibition,"PRVABC59, Concentration 49.5 uM, Number of replicates 2.0, Standard deviation 0.5877340250731194 %",0.299%
same,inhibition,"PRVABC59, Concentration 99.01 uM, Number of replicates 2.0, Standard deviation 0.42986369479040104 %",-0.679%
same,inhibition,"PRVABC59, Concentration 198.0 uM, Number of replicates 2.0, Standard deviation 0.566811449656849 %",-0.69%
O=Cc1ccc(N2CCC(C(=O)N[C@H](CO)[C@H](O)c3ccc([N+](=O)[O-])cc3)CC2)cc1,inhibition,[2],25.6%
N#Cc1ccc(Cl)c(NC(=O)C2CCN(c3ccc(C=O)cc3)CC2)c1,inhibition,[2],23.1%
O=Cc1ccc(N2CCC(C(=O)NCc3ccccc3-n3cccn3)CC2)cc1,inhibition,"PRVABC59, Concentration 10.0 uM, Number of replicates 1.0",21.4%
N=C(N)NC[C@@H]1CCCN(C(=O)[C@H](Cc2ccc(CN)cc2)NC(=O)c2ccccc2)C1,inhibition,"PRVABC59, Concentration 49.5 uM, Number of replicates 2.0, Standard deviation 0.6960698702606968 %",2.68%
same,inhibition,"PRVABC59, Concentration 99.01 uM, Number of replicates 2.0, Standard deviation 1.1872902095434084 %",12.8%
same,inhibition,"PRVABC59, Concentration 198.0 uM, Number of replicates 2.0, Standard deviation 0.3804343133987339 %",26.8%
CN(C)CCN(Cc1ccccc1)C(=O)c1cc(Cl)ccc1NS(=O)(=O)c1ccc(Oc2ccccc2Cl)cc1,inhibition,[1],15.1%
Cc1ccc2ccccc2c1NC(=O)C1CCN(c2ccc(C=O)cc2)CC1,inhibition,[2],19.8%
CN(C)c1ccc(C(=O)Nc2cc(Cl)cc(C(=O)NC(C)(C)CO)c2)nc1,inhibition,"PRVABC59, Concentration 49.5 uM, Number of replicates 2.0, Standard deviation 3.9613998246279105 %",-1.53%
same,inhibition,"PRVABC59, Concentration 99.01 uM, Number of replicates 2.0, Standard deviation 2.7948399639930708 %",0.849%
Cc1cc(CO)c2cccc(NC(=O)c3cccc(Cn4cncn4)c3)c2n1,inhibition,"PRVABC59, Concentration 49.95 uM, Number of replicates 2.0, Standard deviation 2.574308180740061 %",-0.138%
same,inhibition,"PRVABC59, Concentration 99.9 uM, Number of replicates 2.0, Standard deviation 1.9018768762288814 %",11.1%
Cc1cnccc1NC(=O)c1ccccc1-c1nc(C(C)C)no1,inhibition,"PRVABC59, Concentration 49.5 uM, Number of replicates 2.0, Standard deviation 0.2610834999883118 %",-0.098%
same,inhibition,"PRVABC59, Concentration 99.01 uM, Number of replicates 2.0, Standard deviation 1.3020487023400833 %",-0.148%
same,inhibition,"PRVABC59, Concentration 198.0 uM, Number of replicates 2.0, Standard deviation 1.8545350914642316 %",0.672%
O=C(c1cc(Cl)ccc1NS(=O)(=O)c1ccc(Oc2ccccc2Cl)cc1)N1CCN(c2ccc(Br)cn2)CC1,inhibition,[1],18.6%
O=C(NCCc1ccc(Cl)cc1Cl)c1cc(Cl)ccc1NS(=O)(=O)c1ccc(Oc2ccccc2Cl)cc1,inhibition,[1],27.1%
CN1CCN(C(=O)C2CCN(C(=O)C3CCN(c4ccc(C=O)cc4)CC3)CC2)CC1,inhibition,[2],21.1%
O=Cc1ccc(N2CCC(C(=O)N3CCC(N4CCCC4=O)CC3)CC2)cc1,inhibition,[2],23.2%
O=C(Nc1cc(Cl)cc([N+](=O)[O-])c1O)c1cc(Cl)ccc1NS(=O)(=O)c1ccc(Oc2ccccc2Cl)cc1,inhibition,[1],92.4%
O=C(Nc1cc(Cl)ccc1Br)c1cc(Cl)ccc1NS(=O)(=O)c1ccc(Oc2ccccc2Cl)cc1,inhibition,[1],24.1%
O=C(Nc1ccccc1)c1cc(Cl)ccc1NS(=O)(=O)c1ccc(Oc2ccccc2Cl)cc1,inhibition,[1],54.2%
O=C(Nc1ccc(Oc2ccccc2Cl)cc1)c1cc(Cl)ccc1NS(=O)(=O)c1ccc(Oc2ccccc2Cl)cc1,inhibition,[1],19.7%
O=C(Nc1cc(Cl)cc(Cl)c1O)c1cc(Cl)ccc1NS(=O)(=O)c1ccc(Oc2ccccc2Cl)cc1,inhibition,[1],74.3%
O=C(Nc1ccc(Oc2ccc(Cl)cc2)cc1)c1cc(Cl)ccc1NS(=O)(=O)c1ccc(Oc2ccccc2Cl)cc1,inhibition,[1],14.2%
O=C(Nc1ccc([N+](=O)[O-])cc1)c1cc(Cl)ccc1NS(=O)(=O)c1ccc(Oc2ccccc2Cl)cc1,inhibition,[1],29.8%
O=C(Nc1ccc(O)cc1[N+](=O)[O-])c1cc(Cl)ccc1NS(=O)(=O)c1ccc(Oc2ccccc2Cl)cc1,inhibition,[1],32.2%
O=C(Nc1ccc([N+](=O)[O-])c2ccccc12)c1cc(Cl)ccc1NS(=O)(=O)c1ccc(Oc2ccccc2Cl)cc1,inhibition,[1],22.7%
CCCOc1ccc(NC(=O)c2cc(Cl)ccc2NS(=O)(=O)c2ccc(Oc3ccccc3Cl)cc2)cc1,inhibition,[1],43.9%
O=C(Nc1ccc2ccccc2c1O)c1cc(Cl)ccc1NS(=O)(=O)c1ccc(Oc2ccccc2Cl)cc1,inhibition,[1],14%
CC(=O)Nc1ccc(NC(=O)c2cc(Cl)ccc2NS(=O)(=O)c2ccc(Oc3ccccc3Cl)cc2)cc1,inhibition,[1],63.1%
CCOc1ccccc1CCNC(=O)c1cc(Cl)ccc1NS(=O)(=O)c1ccc(Oc2ccccc2Cl)cc1,inhibition,[1],9.83%
CNC(=O)c1cc(Cl)ccc1NS(=O)(=O)c1ccc2[nH]cnc2c1,inhibition,"PRVABC59, Concentration 49.5 uM, Number of replicates 2.0, Standard deviation 2.3657282322003765 %",-9.41%
Cc1cc(CO)c2cccc(Nc3cc(C)on3)c2n1,inhibition,"PRVABC59, Concentration 49.95 uM, Number of replicates 2.0, Standard deviation 0.1664787029188791 %",-8.71%
